A short description of assay [1]: NCI Yeast Anticancer Drug Screen. Data for the rad50 strain (AID 155).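 Note: 0% = growth of vehicle-only cultures of the same strain.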 The following applies: S. cerevisiae rad50 strain growth inhibition; at 50.0 µM; stronger effect = higher value. Summed up:
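DNA repair mutant yeast, compound exposure, growth read-out; inhibition is taken relative to vehicle.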

A short description of assay [2]: NCI Yeast Anticancer Drug Screen. Data for the mec2-1 strain (AID 157). The following applies: S. cerevisiae mec2-1 strain, at 50.0 µM, stronger effect = higher value. Summed up:
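Using mec2-1 yeast: add compound, measure growth, express inhibition versus vehicle-treated cultures.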

The nature of assay [3]: NCI Yeast Anticancer Drug Screen. Data for the sgs1 mgt1 strain (AID 161).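 Note: 0% = growth of cultures given vehicle only.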 Conditions: S. cerevisiae sgs1 mgt1 strain, at 50.0 µM, stronger effect = higher value. Summed up:
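Yeast cells carrying a defined DNA-repair defect were exposed to test compounds. Growth inhibition was measured relative to vehicle-treated controls.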

Assay [4] can be described thus: NCI Yeast Anticancer Drug Screen. Data for the cln2 rad14 strain (AID 165).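 Note: 0% = growth equal to vehicle treated cultures.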 Conditions: S. cerevisiae cln2 rad14 strain, at 50.0 µM, stronger effect = higher value. Summed up:
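Yeast strain cln2 rad14, bearing defects in cell cycle control and DNA repair, serves as the test system; values reflect growth inhibition compared with vehicle.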

Assay [5] in a line: NCI Yeast Anticancer Drug Screen. Data for the bub3 strain (AID 167). The following applies: S. cerevisiae bub3 mutant strain, at 50.0 µM, stronger effect = higher value. Summed up:
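In this screen, a yeast mutant lacking normal mitotic checkpoint function is challenged with compound. Relative growth versus vehicle gives the inhibition value.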

A short description of assay [6]: NCI Yeast Anticancer Drug Screen. Data for the mlh1 rad18 strain (AID 175). Conditions: S. cerevisiae mlh1 rad18 strain growth inhibition; at 50.0 µM; stronger effect = higher value. Summed up: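 Steps: expose repair-defective yeast to compound; measure growth; express inhibition against vehicle-treated controls.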

Data on 21 compounds can be found in PubChem BioAssay (NCI).

Structures are written as SMILES. About 79,000 compounds went through this panel and 15% of them were active in at least one assay; those are over-represented in the sample as a whole. Unmarked numbers belong to inactive results. Activity calls are given as the source filed them. Cut-off read from the data, not from the text of the source: active = growth inhibition above about 70%; inactive = the rest.

On to `COc1cc(CC2c3cc(OC)c(OC)cc3CCN2C)ccc1O` (stereo unspecified), for which the growth inhibition in assay [1] was -22.3%; in assay [2], -17.9%; in assay [3], -5.75%; in assay [4] it was -9.2%; in assay [5] it was -15.6%; in assay [6], -3.35%.

Regarding `ClC(Cl)(Cl)C(=NNc1ccccc1)C(Cl)(Cl)Cl`, the growth inhibition was -0.1% in assay [1]; 16.4% in assay [2]; 30.4% in assay [3]; 50.5% in assay [4]; 30.6% in assay [5]; 69.5% in assay [6].

Regarding `CN1CCC(O)(c2ncc(Br)c3ccccc23)CC1`, the growth inhibition in assay [1] was 17.1%; in assay [2], -7.8%; in assay [3], 24.9%; in assay [4], 10.8%; in assay [5], 11.2%; in assay [6], 39.6%.

For the compound `CCCCC(O)(CC)CC`, the growth inhibition was 3.3% in assay [1]; -23.9% in assay [2]; -3.6% in assay [3]; 5.5% in assay [4]; -16.4% in assay [5]; 15.2% in assay [6].

Turning to `COC12COC(=O)C1C(c1ccc3c(c1)OCO3)c1cc3c(cc1O2)OCO3` (stereo unspecified), the growth inhibition in assay [1] is 21.8%; in assay [2], -0.6%; in assay [3], 11.5%; in assay [4] it was 8.95%; in assay [5], 17.4%; in assay [6] it was -4.7%.

Consider `CN(C)c1ccc(N=Nc2ccc(S(=O)(=O)O)cc2)cc1.CN(C)c1ccc(N=Nc2ccc(S(=O)(=O)O)cc2)cc1.[NH-]C1CCCCC1[NH-].[Pt+2]`, for which the growth inhibition in assay [1] is 24.2%; in assay [2] it was 7.1%; in assay [3] it was 10.3%; in assay [4] it was -9.15%; in assay [5] it was 15.6%; in assay [6], 3.55%.

As to `CCOc1nc(C)cc(C(=O)OC)c1C#N`, the growth inhibition in assay [1] was 18.4%; in assay [2], 15.7%; in assay [3], 19.6%; in assay [4], 17.4%; in assay [5], 0.3%; in assay [6] it was 2%.

Take `COc1ccc(C(=O)c2ccc(OC)cc2OC)cc1`: the growth inhibition in assay [1] is -4.15%; in assay [2], 1.7%; in assay [3] it was 21.4%; in assay [4], -23.1%; in assay [5], 3.05%; in assay [6], 1.3%.

Regarding `CS(=O)(=O)c1c(N)c2nc(Cl)cn2c2nc3ccccc3nc12`, the growth inhibition in assay [1] is -11.4%; in assay [2], -2.1%; in assay [3] it was -10.3%; in assay [4], -9.15%; in assay [5] it was -27.1%; in assay [6], -16.5%.

Take `Cc1cccc(O)c1O`: the growth inhibition in assay [1] is 25.2%; in assay [2], 0.15%; in assay [3], 23.1%; in assay [4] it was -0.2%; in assay [5], 16.8%; in assay [6], 20.4%.

For the compound `O=C1c2cc3c(cc2C(=O)c2[nH]c(=O)ccc21)CCCC3`, the growth inhibition in assay [1] is 11.5%; in assay [2] it was 25.9%; in assay [3], 16%; in assay [4], 0.85%; in assay [5], 33.4%; in assay [6], 35.6%.

As to `CCn1c2ccccc2c2c3ncc4cccn4c3ccc21`, the growth inhibition in assay [1] is 10.8%; in assay [2], -6.95%; in assay [3], 19.4%; in assay [4], 14.4%; in assay [5] it was 7.95%; in assay [6], 27.8%.

As for `CC(C)OC(=O)C(C)(OC(=O)c1ccccc1)c1ccccc1` (stereo unspecified), the growth inhibition in assay [1] was 5.35%; in assay [2], -14.8%; in assay [3], 4.35%; in assay [4], -13.1%; in assay [5], 19.1%; in assay [6], 14.3%.

On to `CC(=O)Oc1cccc2c(/C=N/NC(N)=S)ncc(C)c12`, for which the growth inhibition in assay [1] was 87.6% (active); in assay [2] it was 78.3% (active); in assay [3] it was 86.7% (active); in assay [4] it was 83.5% (active); in assay [5] it was 84.6% (active); in assay [6] it was 90.3% (active).

As for `CCN(CC)C1=Nc2ccccc2N(c2ccccc2)C(SC)=C1`, the growth inhibition in assay [1] is -1.4%; in assay [2], -6.9%; in assay [3], 6.15%; in assay [4], -6.45%; in assay [5], 2.25%; in assay [6], 14.5%.

As to `CCc1cccc(C(C)C)c1NC(=O)/C(=N\NC(N)=O)C(C(=O)OC)c1cnc2ccccc2n1` (stereo unspecified), the growth inhibition in assay [1] was 19.8%; in assay [2], 29.8%; in assay [3] it was 1.15%; in assay [4] it was 11.1%; in assay [5], 26.1%; in assay [6], 21.4%.

As for `Cn1c(=O)ccc2c(=O)c3c(ccc4ccccc43)oc21`, the growth inhibition was -10.1% in assay [1]; -12.3% in assay [2]; -28.1% in assay [3]; -10.1% in assay [4]; -7.05% in assay [5]; -23.9% in assay [6].

Regarding `C=CC(=O)OCc1ccc(OC)cc1`, the growth inhibition is 30.1% in assay [1]; 32.2% in assay [2]; 28.9% in assay [3]; 14.2% in assay [4]; 5.95% in assay [5]; 29.5% in assay [6].

Turning to `Cc1cc(-c2cc(C)on2)no1`, the growth inhibition was -44.7% in assay [1]; -2.75% in assay [2]; -15.9% in assay [3]; -30.1% in assay [4]; -6.15% in assay [5]; -3.25% in assay [6].

Take `O=C(O)c1c(Br)c(Br)c(Br)c(Br)c1C(=O)Nc1ccccc1C(F)(F)F`: the growth inhibition in assay [1] was -8.55%; in assay [2], -11.4%; in assay [3] it was -2.65%; in assay [4] it was -2.75%; in assay [5], 8.05%; in assay [6] it was -12.2%.

For the compound `COc1ccccc1/C=C/c1nc2ccccc2o1`, the growth inhibition in assay [1] is 47.6%; in assay [2], 19.7%; in assay [3], 56.1%; in assay [4] it was 13.6%; in assay [5], 59.8%; in assay [6], 53%.
